PvdQ inh: blocks Pseudomonas aeruginosa PvdQ acylase activity; inhibition, % at 10 µM; actives 0.063% (n = 340,000); AID 488965; purified PvdQ acylase, fluorescence plate reader; in the data active means inhibition above about 30%, passing the limit was not always enough;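 further: 0% = vehicle neutral wells and 100% = reference inhibitor wells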
CR mimetic SO: yeast age-related superoxide inhibition as caloric restriction mimetic; superoxide response (% of plate mean), % at 10 µM; actives 0.18% (n = 330,000); S. cerevisiae aged cells, superoxide DHE fluorescence; stronger effect = lower value;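 active means superoxide response under a set limit, about three screen SD below normal, cut at about 65% in these data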;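 further: yeast aged for seven days with compound at 30 °C before DHE staining; 100% = average MFI of all compound-treated wells on the plate with controls excluded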
MOR-DOR inv ag: inverse agonist of human OPRM1-OPRD1 heterodimerization; actives 0.21% (n = 340,000); P35372+P41143; inhibition, % at 9.3 µM; cell-based MOR-DOR heterodimer luminescence, inverse agonism; AID 504357; in the data active means inhibition above about 22%, passing the limit was not always enough;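 further: 0% = cells with DMSO and 100% = wells without cells with DMSO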
MOR-DOR ag: agonists of human mu-delta opioid receptor heterodimerization | P35372+P41143 | cells, OPRM1-OPRD1 heterodimerization, luminescence | activation, % at 9.3 µM | actives 0.3% (n = 340,000) | AID 504326; in the data active means activation above about 18%;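 further: 0% = vehicle-treated cells and 100% = reference agonist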
HTR5A ag ctr: activates human HTR5A in OPRM1-OPRD1 agonist counter-screen; AID 504692; actives 0.61% (n = 340,000); activation, % at 9.3 µM; P47898; HTR5A agonist assay, luminescence, cell-based; in the data active means activation mostly above about 9.5%, no sharp cut-off; inactive means mostly below about 7.6%;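 further: 0% = cells with vehicle only and 100% = reference agonist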
Target sequence (P47898 whole entry, looked up): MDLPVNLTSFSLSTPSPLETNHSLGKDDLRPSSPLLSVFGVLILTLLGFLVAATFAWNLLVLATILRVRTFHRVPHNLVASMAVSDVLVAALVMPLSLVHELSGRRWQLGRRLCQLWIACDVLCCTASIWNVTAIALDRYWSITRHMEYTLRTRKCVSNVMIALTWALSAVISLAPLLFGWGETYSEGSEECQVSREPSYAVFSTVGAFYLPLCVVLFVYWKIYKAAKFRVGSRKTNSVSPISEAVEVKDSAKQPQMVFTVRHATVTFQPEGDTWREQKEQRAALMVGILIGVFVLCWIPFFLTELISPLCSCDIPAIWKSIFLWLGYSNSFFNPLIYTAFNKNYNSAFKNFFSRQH
HTR5A inv ag: inverse agonist of human HTR5A in OPRM1-OPRD1 counter-screen. actives 0.083% (n = 340,000). P47898. inhibition, % at 9.3 µM. HTR5A cell line, luminescence, inverse agonism; in the data active means inhibition mostly above about 23%, no sharp cut-off; inactive means mostly below about 18%;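 further: 0% = cells with DMSO and 100% = no-cell wells with DMSO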
* marks the source's active call; other numbers are inactive results; x = no result given. Only some compounds are listed: those with a hit (about 1.3% of all), similar ones and a draw of the others.

SMILES	PvdQ inh	CR mimetic SO	MOR-DOR inv ag	MOR-DOR ag	HTR5A ag ctr	HTR5A inv ag
O=C(Cc1ccc(S(=O)(=O)N2CCOCC2)s1)N1CCN(S(=O)(=O)c2ccc(Cl)cc2)CC1	-11.7	104.7	3.1	-0.7	1.1	-2.6
NC(=O)c1ccc(N=C2C(=O)Nc3ccc([N+](=O)[O-])cc32)cc1	-0.7	134.7	-0.8	0.1	4.8	-13.7
c1ccc(C(c2c[nH]c3ccccc23)c2c[nH]c3ccccc23)nc1	-21.5	108.9	-7.0	1.7	31.8*	-76.0
Cc1ccc(C)c(S(=O)(=O)N2CCN(C(=O)CCCc3c[nH]c4ccccc34)CC2)c1	-10.1	113.1	5.2	-0.8	5.5	-16.7
CCC(CC)c1nnc(NC(=O)CC(C)c2ccccc2)s1 (stereo unspecified)	-17.0	90.1	-26.5	5.5	11.5*	-39.1
O=C(/C=C/C(Cl)(Cl)Cl)Nc1ccc(Cl)cc1	-11.3	x	-79.2	18.1*	16.5*	-63.4
Cc1cccn2c(=O)c(/C=C(\C#N)C(N)=O)c(N3CCN(Cc4ccc5c(c4)OCO5)CC3)nc12	7.3	100.1	5.3	-1.0	11.4*	-39.5
CC(=O)N(Cc1cc2ccccc2[nH]c1=O)c1ccc(C)cc1	-6.6	101.1	6.4	-1.4	9.7*	-35.7
CC(C)NC(=O)NC(=O)COC(=O)c1c2c(nc3ccccc13)CCC2	-9.2	105.2	-33.5	4.2	14.1*	-41.9
CC(C)CNS(=O)(=O)c1cc(C(=O)N2CCOCC2)c(Cl)cc1Cl	14.6	94.5	7.4	-1.5	10.0*	11.4
Cc1ccc(C)c(N2CCN(C(=O)CCc3nc(-c4ccccc4Br)no3)CC2)c1	-18.4	108.2	3.2	-0.5	2.5	-8.7
N#CC1(NC(=O)COC(=O)c2cccc(-n3cnnn3)c2)CCCCC1	-1.3	91.7	12.3	-1.9	-1.1	-17.1
CN(C)c1ccc(/C=C(\NC(=O)c2ccccc2)C(=O)NCCN2CCOCC2)cc1	-11.8	94.2	6.9	-0.9	-5.7	15.1
CCOc1ccc(-n2nnnc2SCC(=O)c2ccccc2)cc1	-15.8	102.4	-5.9	1.0	13.4*	9.2
CCOC(=O)c1coc(CNC(=O)c2c(C)oc3c2CCCC3)c1	2.3	104.8	-0.1	0.0	14.9	-36.2
Brc1ccc(-c2nnc(-c3ccco3)o2)cc1	90.1*	88.7	5.3	-1.1	0.5	-1.2
CCN(CCCNC(=O)Cn1ncc2c([nH]c3ccc(C)cc32)c1=O)c1cccc(C)c1	9.4	115.0	1.1	-0.2	-2.7	10.2
COCCn1c(SCC(=O)NCc2ccc(F)cc2)nc2ccccc21	-27.9	96.5	0.9	-0.1	12.9*	-23.8
CCOc1ccc(C(=O)NCC(=O)N2CCN(c3ccccc3O)CC2)cc1	-17.8	96.4	2.1	-0.3	7.6	-21.6
O=C(Nc1c2c(nn1-c1ccccc1)CS(=O)C2)c1ccco1 (stereo unspecified)	-9.2	95.5	21.9	-4.0	1.8	-30.4
Nc1n[nH]c(=S)n1/N=C1/C(=O)Nc2ccccc21	1.9	x	7.4	-1.4	-1.1	3.3
CC1CC(=O)c2c(cc3c(-c4c(O)cc(O)c5c(O)c6c(cc45)OC(C)CC6=O)c(O)cc(O)c3c2O)O1 (stereo unspecified)	-7.2	76.3	-412.3	81.7*	16.8*	12.6
O=C(O)CCC(=O)N1CCN(Cc2ccc3c(c2)OCO3)CC1	3.0	90.1	7.2	-1.6	11.7*	-43.2
Cc1cccc(OCCOC(=O)c2c(-c3ccccc3)noc2C)c1	-16.8	91.1	-14.3	2.0	0.0	9.0
CC(C)C(NC(=O)c1ccccc1)C(=O)OCn1nnc2ccccc2c1=O (stereo unspecified)	-7.9	94.6	6.8	-1.7	1.1	-2.8
SMILES	PvdQ inh	CR mimetic SO	MOR-DOR inv ag	MOR-DOR ag	HTR5A ag ctr	HTR5A inv ag
CCCCOc1ccc(CSCCNC(=S)Nc2ccccc2)cc1	-1.5	83.2	-11.6	2.3	14.2*	-13.3
CC1CN(C(=O)COC(=O)c2ccc(F)cc2Cl)CC(C)O1 (stereo unspecified)	17.8	116.4	3.4	-0.6	1.4	-3.8
COCc1ccc(CN2CCCC(C(=O)Nc3ccc(-c4cccc(OC)c4)cc3)C2)o1 (stereo unspecified)	-5.9	90.0	-20.5	3.8	11.6*	-13.1
CSc1cccc(N=C2C(=O)Nc3ccccc32)c1	10.2	95.1	51.9*	-10.8	-4.3	15.8
O=CNC1(c2ccccc2)CCCCC1	94.1*	x	15.3	-3.1	0.3	-1.1
O=C(NCc1cccc(F)c1F)C1CCC(=O)N(C2CC2)C1 (stereo unspecified)	4.3	95.7	17.7	-5.4	10.2*	3.6
O=C(O)c1ccc(NC2=C/C(=N/S(=O)(=O)c3ccccc3)c3ccccc3C2=O)cc1	-6.4	x	-144.4	28.2*	-2.6	25.3
CCN(CC)CCN(C(=O)/C=C/c1cccs1)c1nc2ccc(C)cc2s1	14.5	94.9	-19.9	3.9	13.4*	-17.3
CC(NC(=O)COc1ccccc1)C(=O)N1CCN(c2ccccc2)CC1 (stereo unspecified)	-12.6	103.5	4.2	-1.0	-5.1	12.5
COc1ccc(C(C#N)c2nc3ccccc3nc2Cl)cc1 (stereo unspecified)	2.8	96.4	12.4	-2.6	-2.7	9.5
Cn1cnc(S(=O)(=O)N2CCN(c3ccccc3)CC2)c1	-27.4	115.3	8.1	-1.6	2.5	11.6
CCN(CC)S(=O)(=O)c1cccc(-c2n[nH]c(=S)n2C)c1	8.2	98.6	-7.0	1.4	3.6	-9.3
C#CCSc1ncc(-c2ccccc2)cn1	47.7*	98.8	12.3	-2.4	0.9	-2.2
CCOC(=O)N1CCN(c2ncnc3c2[nH]c2ccc(OC)cc23)CC1	-2.2	108.2	1.0	-0.2	14.0	-44.6
Cc1ccc(S(=O)c2ccc(C)cc2)cc1	78.9*	100.0	11.1	-2.2	-0.7	1.9
Cn1cc(CN2CCC(n3nccc3NC(=O)CCc3ccccc3)CC2)cn1	-16.4	95.6	6.6	-1.2	10.4*	-13.2
CC(C)CN(C(=O)COC(=O)CCC(=O)c1ccc(Cl)cc1)c1c(N)n(Cc2ccccc2)c(=O)[nH]c1=O	3.8	103.8	8.3	-1.5	4.2	-2.4
CCOc1ccc(NC(=O)CCNC(=O)Cn2ccc3ccccc3c2=O)cc1	-7.1	104.8	5.0	-0.7	0.9	-20.4
CCN(c1ccccc1)S(=O)(=O)c1ccc2c(c1)CCCN2C(C)=O	-11.7	92.4	5.5	-1.1	10.8*	15.4
N#Cc1ccc(-c2nc3cc(Cl)ccc3c(=O)n2O)cc1	-0.4	90.5	5.4	-1.0	1.7	-6.8
CCC(=O)Nc1nc2ccccc2n1Cc1ccc(Cl)cc1	10.2	105.6	1.6	-0.4	13.9*	-38.1
Cc1nc(SCC(=O)NNC(=O)c2ccc(F)cc2)c2ccccc2n1	3.7	101.3	8.4	-2.0	12.8*	-31.4
Cc1cccc(NC(=O)Nc2ccccn2)c1C	1.3	89.0	1.5	-0.3	6.8	10.4
